This is a sample that favours compounds with a hit; in the whole collection about 2.6% have one here.
PKA-R2B act: PKA-R2B complex activation; AID 504700; PKA-R2B holoenzyme dissociation, Cy5-IP20 fluorescence polarization; R2B truncated from residue 108, S112A mutant; 0% DMSO only, 100% 113 µM cGMP; P22694+P31323; 340,000 tested, 0.079% active; activation, % at 11.4 µM;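 active means activation above a cutoff set at the mean over all compounds plus 3 SD, cut at about 18% in these data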;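 further: higher means more holoenzyme dissociation and a rise in polarization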
PKA-R1A act: PKA-R1A complex activation. P00514+P68181. PKA-R1A dissociation, Cy5-IP20 fluorescence polarization; scaled: DMSO 0%, 113 µM cGMP 100%. activation, % at 11.4 µM. 340,000 tested, 0.083% active. AID 504707;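 active means percent activation above the mean of all tested compounds plus 3 SD, cut at about 19% in these data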;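 further: higher means more PKAc released from R1A so a rise in polarization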
PAFAH1B3 inh: PAFAH1B3 (human) inhibition; Q15102; recombinant PAFAH1B3, FP-rhodamine probe, fluorescence polarization; inhibition, % at 3.39 µM; 340,000 tested, 0.28% active; AID 492972;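 active means inhibition above the screen-wide average of all tested compounds plus 3 SD, cut at about 25% in these data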
Target sequence (Q15102 whole entry, looked up): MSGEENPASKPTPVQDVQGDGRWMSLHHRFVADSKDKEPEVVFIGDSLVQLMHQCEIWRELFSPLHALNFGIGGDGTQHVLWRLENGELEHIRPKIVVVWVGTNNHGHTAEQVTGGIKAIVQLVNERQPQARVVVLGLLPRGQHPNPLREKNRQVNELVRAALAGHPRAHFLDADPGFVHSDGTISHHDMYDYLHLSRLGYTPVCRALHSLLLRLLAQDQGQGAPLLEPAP
PAFAH2 FP inh: inhibitors of human PAFAH2 | 340,000 tested, 0.99% active | Q99487 | recombinant PAFAH2, FP-rhodamine activity probe, fluorescence polarization | inhibition, % at 3.39 µM;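 active means inhibition above the mean over all tested compounds plus 3 SD, cut at about 30% in these data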;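 further: inhibitors block probe labeling of enzyme so polarization drops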
PAFAH1B2 inh: PAFAH1B2 (human) inhibition. P68402. recombinant PAFAH1B2, FP-rhodamine activity probe, fluorescence polarization. inhibition, % at 3.39 µM. 340,000 tested, 1.2% active. AID 492953;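 active means inhibition above the mean of all tested compounds plus 3 SD, cut at about 24% in these data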
Target sequence (P68402 whole entry, looked up): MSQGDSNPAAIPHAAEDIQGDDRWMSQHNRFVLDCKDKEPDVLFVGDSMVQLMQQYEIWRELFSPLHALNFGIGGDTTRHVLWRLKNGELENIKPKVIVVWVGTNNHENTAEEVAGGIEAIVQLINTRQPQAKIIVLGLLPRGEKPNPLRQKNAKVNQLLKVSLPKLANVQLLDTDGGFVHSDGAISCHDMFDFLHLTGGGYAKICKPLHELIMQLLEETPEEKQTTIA
pPAFAH inh: inhibitors of human plasma PAF acetylhydrolase (pPAFAH); Q13093; recombinant pPAFAH, FP-rhodamine probe fluorescence polarization; inhibition, % at 3.39 µM; 330,000 tested, 1.5% active; AID 463082;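 active means inhibition above the mean inhibition across the screen plus 3 SD, cut at about 25% in these data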;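 further: inhibitors block binding of the rhodamine activity-based probe so polarization drops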
pPAFAH FP conf: confirmation of human plasma PAF acetylhydrolase (pPAFAH) inhibitors. shares compounds with pPAFAH inh. recombinant pPAFAH, FP-Rh probe fluorescence polarization. inhibition, % at 3.39 µM. 2,300 tested, 72% active;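 active means mean inhibition of the triplicate above the hit cutoff set for the earlier primary screen, cut at about 25% in these data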
A number is an active result.

N=C1/C(=C\c2ccc(-c3cccc(C(=O)O)c3)o2)C(=O)N=C2SC=C(c3ccccc3)N12 was read as PKA-R2B act inactive, PKA-R1A act inactive, PAFAH1B3 inh 28.9, PAFAH2 FP inh 35.0, PAFAH1B2 inh 31.1, pPAFAH inh 55.5 and pPAFAH FP conf 49.5.
For Cc1cc(C)c(N(C(=O)c2csnn2)C(C(=O)NC2CCCC2)c2ccncc2)c(C)c1 (configuration not stated) the results were PKA-R2B act inactive, PKA-R1A act inactive, PAFAH1B3 inh inactive, PAFAH2 FP inh inactive, PAFAH1B2 inh inactive and pPAFAH inh inactive.
CC(/C=C1\SC(=S)N(c2ccc(C(=O)O)cc2)C1=O)=C\c1ccccc1 was read as PKA-R2B act inactive, PKA-R1A act inactive, PAFAH1B3 inh inactive, PAFAH2 FP inh inactive, PAFAH1B2 inh inactive, pPAFAH inh 35.2 and pPAFAH FP conf 28.1.
`CCCCn1c(N)c(N(CC)C(=O)c2ccc(C#N)cc2)c(=O)[nH]c1=O` gave PKA-R2B act inactive, PKA-R1A act inactive, PAFAH1B3 inh inactive, PAFAH2 FP inh inactive, PAFAH1B2 inh inactive and pPAFAH inh inactive.
Screening N#CC1=C(N)Oc2cc(N)ccc2C1c1ccc(Cl)cc1 (configuration not stated) returned PKA-R2B act inactive, PKA-R1A act inactive, PAFAH1B3 inh inactive, PAFAH2 FP inh inactive, PAFAH1B2 inh inactive, pPAFAH inh 42.7 and pPAFAH FP conf inactive.
For Cc1ccc(S(=O)(=O)NCCc2nnc3ccc(N4CCOCC4)nn23)cc1 the results were PKA-R2B act inactive and PKA-R1A act inactive.
For C/C(=N\NC(=O)c1cc(O)cc(O)c1)c1ccc(NC(=O)Cc2ccccc2)cc1 the results were PKA-R2B act inactive, PKA-R1A act inactive, PAFAH1B3 inh 35, PAFAH2 FP inh inactive, PAFAH1B2 inh inactive, pPAFAH inh 45 and pPAFAH FP conf inactive.
CCCCCCCC/C=C\CCCCCCCC(=O)NCCc1ccc(O)c(O)c1 was read as PKA-R2B act inactive, PKA-R1A act inactive, PAFAH1B3 inh inactive, PAFAH2 FP inh inactive, PAFAH1B2 inh inactive, pPAFAH inh 70 and pPAFAH FP conf 62.
Screening CCc1nc(Nc2ccc(N3CCN(C(C)=O)CC3)cc2)c2oc3ccccc3c2n1 returned PKA-R2B act inactive, PKA-R1A act inactive, PAFAH1B3 inh inactive, PAFAH2 FP inh inactive, PAFAH1B2 inh inactive, pPAFAH inh 41.5 and pPAFAH FP conf 33.2.
COc1cccc2cc(C(=O)CS(=O)(=O)c3ccc(C(C)(C)C)cc3)c(=O)oc12 was read as PKA-R2B act inactive, PKA-R1A act inactive, PAFAH1B3 inh inactive, PAFAH2 FP inh inactive, PAFAH1B2 inh 41.8, pPAFAH inh 52.4 and pPAFAH FP conf 35.4.
`NS(=O)(=O)c1ccc(N2CCCC2=O)c([N+](=O)[O-])c1` gave PKA-R2B act inactive, PKA-R1A act inactive, PAFAH1B3 inh inactive, PAFAH2 FP inh inactive, PAFAH1B2 inh inactive, pPAFAH inh 44 and pPAFAH FP conf inactive.
Screening N#C/C(=N\Nc1ccc(Cl)c(Cl)c1)C(=O)C1CC1 returned pPAFAH inh 41 and pPAFAH FP conf 40.
COc1ccccc1S(=O)(=O)Nc1cccc(-c2nnc3n2CCCCC3)c1 was read as PKA-R2B act inactive, PKA-R1A act inactive, PAFAH1B3 inh inactive, PAFAH2 FP inh inactive, PAFAH1B2 inh inactive and pPAFAH inh inactive.
Screening O=C(O)CC1S/C(=N/N=C/c2ccc(-c3ccc(Cl)c([N+](=O)[O-])c3)o2)NC1=O (configuration not stated) returned PKA-R2B act inactive, PKA-R1A act inactive, PAFAH1B3 inh inactive, PAFAH2 FP inh inactive, PAFAH1B2 inh inactive, pPAFAH inh 35.8 and pPAFAH FP conf inactive.
Screening Fc1ccc(-[n+]2nc(Nc3ccccc3)sc2-c2c(Cl)cccc2Cl)cc1 returned PKA-R2B act inactive, PKA-R1A act inactive, PAFAH1B3 inh inactive, PAFAH2 FP inh inactive, PAFAH1B2 inh inactive, pPAFAH inh 51 and pPAFAH FP conf inactive.
Screening COC(=O)COc1ccc(C2Nc3c(Cl)ccc(C(=O)O)c3C3C=CCC32)cc1 (configuration not stated) returned PKA-R2B act inactive, PKA-R1A act inactive, PAFAH1B3 inh inactive, PAFAH2 FP inh inactive, PAFAH1B2 inh inactive, pPAFAH inh 36.2 and pPAFAH FP conf inactive.
For Cc1ccc(Cn2c(CN3CCOCC3)nc3c2c(=O)n(C)c(=O)n3C)cc1 the results were PKA-R2B act inactive, PKA-R1A act inactive, PAFAH1B3 inh inactive, PAFAH2 FP inh inactive, PAFAH1B2 inh inactive and pPAFAH inh inactive.
Screening Cn1c(N)c(C(=O)COC(=O)c2cc(S(=O)(=O)N3CCOCC3)ccc2F)c(=O)n(C)c1=O returned PKA-R2B act inactive, PKA-R1A act inactive, PAFAH1B3 inh inactive, PAFAH2 FP inh inactive, PAFAH1B2 inh inactive and pPAFAH inh inactive.
For O=C(CN1CCN(S(=O)(=O)c2ccc(F)c(Cl)c2)CC1)N1CCNC1=O the results were PKA-R2B act inactive, PKA-R1A act inactive, PAFAH1B3 inh inactive, PAFAH2 FP inh inactive, PAFAH1B2 inh inactive and pPAFAH inh inactive.
Screening CCc1sc(N)nc1-c1ccccc1 returned PKA-R2B act inactive, PKA-R1A act inactive, PAFAH1B3 inh inactive, PAFAH2 FP inh inactive, PAFAH1B2 inh inactive and pPAFAH inh inactive.
`COc1ccc(CNC(=O)Cn2ccc([N+](=O)[O-])n2)cc1OC` gave PKA-R2B act inactive, PKA-R1A act inactive, PAFAH1B3 inh inactive, PAFAH2 FP inh inactive, PAFAH1B2 inh inactive and pPAFAH inh inactive.
COc1ccc(N2C3=C(CC4=C2CCCC4=O)C(=O)CCC3)cc1 was read as PKA-R2B act inactive, PKA-R1A act inactive, PAFAH1B3 inh inactive, PAFAH2 FP inh inactive, PAFAH1B2 inh inactive, pPAFAH inh 44 and pPAFAH FP conf inactive.
For O=c1cc(-c2ccccc2)oc2cc(O)c(O)c(O)c12 the results were PKA-R2B act inactive, PKA-R1A act inactive, PAFAH1B3 inh inactive, PAFAH2 FP inh inactive, PAFAH1B2 inh inactive, pPAFAH inh 56 and pPAFAH FP conf 69.
Screening COc1ccccc1CCNS(=O)(=O)CCNC(=O)c1ccc2c(c1)OCO2 returned PKA-R2B act inactive, PKA-R1A act inactive, PAFAH1B3 inh inactive, PAFAH2 FP inh inactive, PAFAH1B2 inh inactive and pPAFAH inh inactive.
For O=C(O)CCc1nc(-c2ccccc2)no1 the results were PKA-R2B act inactive, PKA-R1A act inactive, PAFAH1B3 inh inactive, PAFAH2 FP inh inactive, PAFAH1B2 inh inactive and pPAFAH inh inactive.
For O=S(=O)(Nc1nc(-c2sccc2Cl)cs1)c1cc(Cl)ccc1Cl the results were PKA-R2B act inactive, PKA-R1A act inactive, PAFAH1B3 inh inactive, PAFAH2 FP inh 42.3, PAFAH1B2 inh inactive, pPAFAH inh 47.1 and pPAFAH FP conf 50.9.

Source: PubChem BioAssay
